Assay outcomes as filed in PubChem.
A selection: hits, their analogues and other compounds. The true share with any hit is near 11%.
IMPase Li cell = membrane-permeable IMPase blocker, potentiated with lithium. CHO-M1 cells, IP1 TR-FRET (IP-One), carbachol + lithium. Potency, µM (top dose mostly 59.4 µM), without a hit: at the highest dose activity, negative = IMPase inhibition, actives largely listed as inhibitors. 210,000 compounds, 0.35% hits. AID 1457; active means well fitted curve in the direction sought with a large enough effect; inconclusive means small, poorly fitted or top-dose-only effect, or another doubt; inactive means no such curve, though single readings can be large; an effect the other way counts as inactive or inconclusive;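 further: IP1 builds up when IMPase is blocked and the TR-FRET signal falls; potency means the concentration at half of the fitted maximal effect; plate controls were basal vehicle for no effect and high inhibitor control for full effect; nearly all actives have a fitted effect of over 50% in size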
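Steps: plate 2000 CHO-M1 cells per well and culture 16–30 h; add compound and lithium; incubate 30 min, 37C; add d2-IP1 tracer and Eu cryptate anti-IP1 antibody in lysis buffer; read after 10 min at room temperature.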
ALOX12 inhib = inhibitors of human 12-lipoxygenase (ALOX12); 150,000 compounds, 0.12% hits; purified 12-hLO, xylenol orange hydroperoxide absorbance; Potency, µM (doses to about 57.1 µM), for the others: at the top dose activity change, negative = inhibition, most hits filed as inhibitors; P18054; active means well fitted curve in the direction sought with a large enough effect; inconclusive means small, poorly fitted or top-dose-only effect, or another doubt; inactive means no such curve, though single readings can be large; an effect the other way counts as inactive or inconclusive; further: potency means the concentration at half of the fitted maximal effect; nearly all actives have a fitted effect of over 55% in size
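Hydroperoxide output read as Fe(III)-xylenol orange absorbance, 573-to-405 nm ratio, after 30 min reaction with 40 uM arachidonic acid. Enzyme: 150 nM purified human 12hLO, 15 min compound preincubation; 25 mM Hepes pH 7.0, room temperature.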
IMPase inh = IMPase inhibition in cells; 120,000 tested, under 10 active; CHO-M1 cells, IP1 accumulation, HTRF TR-FRET ratio; P97697; inhibition (IP1 accumulation), % at 46.1 µM; AID 901; active means well fitted curve in the direction sought with a large enough effect in the signal ratio, not every such curve was filed as active; inconclusive means small, poorly fitted or top-dose-only effect, or a change in a side signal; inactive means no such curve, though single readings can be large or run the other way; the % refers to the signal ratio;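 further: cells stimulated with carbachol in lithium chloride buffer; plate controls were DMSO basal wells for no effect and reference inhibitor wells for full effect; higher means more IMPase inhibition seen as more IP1 and lower FRET ratio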
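The IP-One HTRF competitive assay in carbachol-stimulated CHO-M1 cells quantifies cellular IP1. Compounds spanned up to 46 uM final, and activity is expressed as AC50 from concentration-response fits of the ratio and donor data.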
ALDH1A1 inh = inhibitors of human aldehyde dehydrogenase 1A1; Purified ALDH1A1, NADH fluorescence, propionaldehyde substrate; Potency, µM (highest dose often 75.3 µM), for the others: at the highest dose activity, negative = inhibition, hits mostly inhibitors; 220,000 compounds, 7.3% hits; AID 1030;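 further: potency means the concentration at half of the fitted maximal effect; plate controls were no enzyme wells and a reference inhibitor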
Target sequence (P00352 whole entry, looked up): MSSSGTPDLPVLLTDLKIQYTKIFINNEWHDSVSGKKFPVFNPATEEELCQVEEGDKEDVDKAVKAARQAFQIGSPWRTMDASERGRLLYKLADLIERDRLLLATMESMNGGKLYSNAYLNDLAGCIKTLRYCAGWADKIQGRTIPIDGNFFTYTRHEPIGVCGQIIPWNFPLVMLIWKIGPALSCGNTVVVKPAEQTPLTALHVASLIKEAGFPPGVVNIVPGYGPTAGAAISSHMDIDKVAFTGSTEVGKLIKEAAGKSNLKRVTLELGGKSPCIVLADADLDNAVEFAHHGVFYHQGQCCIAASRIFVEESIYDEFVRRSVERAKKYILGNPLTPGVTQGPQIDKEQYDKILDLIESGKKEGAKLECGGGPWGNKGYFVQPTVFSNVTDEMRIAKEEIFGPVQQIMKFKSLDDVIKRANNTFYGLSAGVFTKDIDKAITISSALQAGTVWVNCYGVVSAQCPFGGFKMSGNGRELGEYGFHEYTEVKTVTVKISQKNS
HPGD block = inhibitors of human 15-hydroxyprostaglandin dehydrogenase (HPGD); P15428; purified HPGD, NADH fluorescence kinetic, PGE2 substrate; Potency, µM, for the others: at the top dose activity change, negative = inhibition, hits mostly inhibitors; 150,000 compounds, 4.3% hits; AID 894; further: potency means the concentration at half of the fitted maximal effect
Target sequence (P15428 whole entry, looked up): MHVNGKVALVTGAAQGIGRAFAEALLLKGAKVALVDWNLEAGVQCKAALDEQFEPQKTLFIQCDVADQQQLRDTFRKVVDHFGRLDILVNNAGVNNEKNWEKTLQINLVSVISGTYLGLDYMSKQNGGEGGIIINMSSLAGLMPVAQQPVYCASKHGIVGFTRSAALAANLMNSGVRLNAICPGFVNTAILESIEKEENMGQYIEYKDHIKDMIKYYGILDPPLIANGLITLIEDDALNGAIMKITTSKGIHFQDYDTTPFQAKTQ
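NADH formation kinetics: reaction with 30 uM PGE2 and 1 mM NAD+ (final), 20 nM enzyme, Tris-HCl pH 8 with Tween 20, after 15 min compound preincubation at room temperature. Fluorescence change, last versus first of five reads.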
PNC assembly inh = inhibitors of perinucleolar compartment assembly; PC3M PTB-GFP, PNC prevalence imaging, 16 h; hits give low values; activity change (PNC), negative = inhibition, % at 10 µM; AID 2417; 140,000 compounds, 3.1% hits;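 active means readout at or below -70, meaning at least 70% loss of cells showing the perinucleolar compartment, a nuclear body marking cancer cells; inconclusive means readout between -30 and a set limit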;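 further: plate controls were DMSO wells for no effect and camptothecin positive control wells for full effect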
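Compounds are pinned in duplicate onto adhered PC3M cells stably expressing GFP-tagged PTB and incubated 16 h at 37 C. Cells are then fixed, nuclei stained with Hoechst, and PNC-positive cells counted.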
* = called active by the depositor; ? = inconclusive; . = no result shown; [ ] = remark or other dose. Unless noted, the call rests on the fitted dose curve; in most records, active means well fitted inhibition curve with a large enough effect (not every such curve was filed as active); inconclusive means small, poorly fitted or top-dose-only effect, or another doubt; inactive means no such curve, though single readings can be large or run the other way. Unless noted, on the % scale 0 is the no-effect control and ±100 the full control effect.

SMILES | IMPase Li cell | ALOX12 inhib | IMPase inh | ALDH1A1 inh | HPGD block | PNC assembly inh
O=C(CCl)N(c1ccccc1)C1CCCCC1 | 12% | . | . | 0.035µM* | . | .
O=C(O)c1cc(NN=Nc2ccc(Br)cc2)cc([N+](=O)[O-])c1 | . | . | . | 6.3µM* | . | .
O=C(CSc1ncnc2ccccc12)c1cccs1 | 14% | . | . | 11µM* | . | .
COC(=O)c1ccccc1 | 13% | -3% | . | 8% | -5% | .
CCOC(=O)C1=C(NC#N)OC(C)=C(C)C1c1ccc(O)cc1 (stereo not drawn) | 10% | 0% | 0 | 22µM* | -29% | ?
Cc1nc(NC(=O)CSc2ccccc2N)sc1C | 20%[38.3 µM] | 5% | 4 | 22µM* | -19% | -25
COc1ccc(NC(=O)CSc2ncccc2C(=O)OC(C)C)cc1OC | 29%[38.3 µM] | -5% | 9 | 0.079µM* | -14% | -12
CCC1=C2CC[C@H]3C(=O)N(c4ccccc4)C(=O)[C@H]3[C@H]2[C@@]2(Cc3ccccc3)C(=NCc3ccccc3)OC(=O)N2C1=O | -4% | 2% | . | -2% | -4% | .
CCN(Cc1ccccc1)C(=O)COc1cc(=O)n(CC)c2ccccc12 | 16%[38.3 µM] | 7% | -1 | ? | -24% | 6
CC(C)Cn1nnnc1S(=O)(=O)Cc1ccccc1 | 13% | . | . | 11% | -8% | .
O=C(O)c1ccc(NC(=O)c2cccc(N3C(=O)C4C5CCC(C5)C4C3=O)c2)cc1 (stereo not drawn) | -12% | 3% | . | -3% | -9% | 46
Cc1cc(S(=O)(=O)N2CCCC2)c(C)s1 | . | -3% | -2 | 7.9µM* | . | ?
CN(Cc1ccccc1)C(=O)CCCn1c(=O)[nH]c2cc(Cl)ccc2c1=O | 11%[38.3 µM] | -1% | -2 | -8% | 25µM* | 51
Cc1ccc(-c2ccc(/C=N/NC(=O)c3ccccc3O)o2)cc1 | . | . | . | -10% | . | .
CN(C1CCS(=O)(=O)C1)S(=O)C12CC3CC(CC(C3)C1)C2 (stereo not drawn) | -3% | -3% | -2 | ? | -10% | -100*
O=C(CSc1nc2[nH]ncc2c(=O)[nH]1)N1CCCCC1 | -1% | 2% | ? | 20µM* | -9% | ?
NC(=O)c1c(NC(=O)c2ccncc2)sc2c1CCCC2 | 12% | . | . | ? | . | .
COc1cc(C(=O)Nc2cc(C(F)(F)F)ccc2Cl)cc(OC)c1OC | -3%[38.3 µM] | -7% | -1 | -2% | 3% | 0
Cc1cccc(C)c1OCc1n[nH]c(=S)o1 | 4% | 1% | 3 | 8.9µM* | -3% | 53
Cc1ccc(C(=O)OCc2cc3ccccc3[nH]c2=O)cc1 | ? | -4% | 0 | 6% | -8% | -23
CCc1nc(N2CCN(C(=O)c3ccco3)CC2)c2c3c(sc2n1)CCCC3 | 11%[38.3 µM] | -15% | 2 | ? | -14% | -23
COc1cc(NS(C)(=O)=O)ccc1Cc1c2ccccc2nc2ccccc12 | 2% | 2% | . | 15% | -20% | .
O=C1C2=C(Nc3cc([N+](=O)[O-])ccc3N2)O[C@@H]1c1c[nH]c2ccc(COc3ccccc3)cc12 | 22% | 4%[11.4 µM] | . | ? | -27% | .
Cc1ccc(/C=C/C(=O)Nc2ccc(Oc3ccccc3)cc2)o1 | 15% | -2% | 13 | 24µM* | 25µM* | 31
CCOc1cc(C(=O)Nc2ccc(S(=O)(=O)Nc3cc(OC)nc(OC)n3)cc2)cc(OCC)c1OCC | . | . | 1 | . | . | .
SMILES | IMPase Li cell | ALOX12 inhib | IMPase inh | ALDH1A1 inh | HPGD block | PNC assembly inh
C=CCNC(=S)NS(=O)(=O)c1cccs1 | -2% | . | . | 18µM* | . | .
CCOc1cc(/C=C2/C(=O)ON=C2C)ccc1OCc1ccccc1 | 24% | . | . | -6% | . | .
CC(C)C1=C[C@@]23CC[C@@H]4[C@](C)(CCC[C@@]4(C)C(=O)O)[C@@H]2C[C@@H]1[C@@H](C(=O)O)[C@@H]3C(=O)O | -11% | 1%[11.4 µM] | . | 13%[13.5 µM] | -6% | .
CC(=O)NCCOc1nc(N(C)C)nc(N2CCCCC2)n1 | 7% | . | . | ? | . | .
CCOc1cc(/C=C2/C(=N)N3OC(C)=CC3=NC2=O)ccc1OCCOc1ccccc1 | -4%[38.3 µM] | -9% | 6 | ? | ? | -21
CCOc1ccc(NC(=O)CSc2nnc(C(C)C)n2CC)cc1 | 0% | -3% | 3 | -5% | -3% | -119*
CCOC(=O)c1ccc(-n2c(CN(CC)CC)nc3ccc([N+](=O)[O-])cc3c2=O)cc1 | 3% | . | . | 28µM* | . | .
CCN(CC)C(=O)CC(c1ccc(F)cc1)c1ccco1 (stereo not drawn) | 30%[38.3 µM] | -1% | 4 | ? | 20µM* | ?
CCN(CC)c1ccc(/C=N/N2CCN(c3ccccn3)CC2)cc1 | . | . | . | 22µM* | . | .
CC(C)(C)c1ccc(-c2n[nH]c(=S)n2/N=C/c2ccncc2)cc1 | 10% | -2% | . | 0% | 11µM* | -17
O=C(Nc1ccc(S(=O)(=O)NC2CCCCC2)cc1)c1ccco1 | 9% | -2% | 10 | 0% | 13µM* | -100*
O=C(CSc1ncnc2c1nnn2Cc1ccccc1)NC1CCCC1 | 2% | . | . | 8% | . | .
COc1cc(/C=C2\SC(=Nc3ccccc3)N(Cc3ccco3)C2=O)ccc1OC(C)C(=O)O (stereo not drawn) | 15% | -6% | . | -4% | -27% | ?
CS(=O)(=O)Oc1ccc2c(c1)O/C(=C\c1cccnc1)C2=O | . | . | . | 11µM* | . | .
O=C(O)CCC(=O)N1CCc2cc(S(=O)(=O)NC3CCCC3)ccc21 | 3%[38.3 µM] | -4% | -6 | 8% | 13µM* | -4
COc1cccc(-c2cc(C(=O)N3CCN(C(c4ccccc4)c4ccccc4)CC3)no2)c1 | 9%[38.3 µM] | 0% | 7 | ? | -20% | ?
CCN1C(=O)[C@H]2[C@H]3[C@H](O)[C@H](O)C/C(=N/OCC(C)C)[C@H]3CC[C@@H]2C1=O | . | . | . | 0%[13.5 µM] | . | .
